# Source: PubChem BioAssay AID720690 (Broad Institute, 2013)
# Results with a measured potency or affinity are listed apart. Active and inactive are the calls of the source.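 The calls were made as follows: active = every repeat run showing a signal drop whose fitted half-maximal concentration is at most twice the top tested concentration; inconclusive = repeat runs disagree, or flat partial drop, or poor fit; inactive = the rest.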
# Assay: general mammalian cell viability loss – activator set, cherry-pick, cytotoxicity control for miR-122 modulator project, dose response (AID 720690);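 also: 0% = neutral control wells and -100% = MG132 cytotoxic control wells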
# Settings: HEK293T viability, CellTiter-Glo luminescence, 48 h; series mostly up to 26 µM; activity change, negative = cytotoxicity: at the top concentration
row,Compound,"activity change, negative = cytotoxicity"
1,CN1[C@@H](CO)[C@@H]2c3ccccc3N(C(=O)Nc3cc(F)ccc3F)C[C@@H]21,-20.7% (inactive)
2,COc1ccc(S(=O)(=O)N(C)C[C@@H]2Oc3cc(-c4cccc(F)c4)ccc3S(=O)(=O)N([C@H](C)CO)C[C@H]2C)cc1,-32.3% (inactive)
3,CCOc1ccc(NC(=S)N(CCCN2CCCC2)Cc2cccn2Cc2ccc(Cl)cc2)cc1,-12.4% (inactive)
4,Fc1ccc(CN2CCN(c3ncnc4scc(-c5ccc(F)cc5)c34)CC2)cc1,1.05% (inactive)
5,CC(=O)N(C[C@H]1N[C@H](CO)[C@@H]1c1ccc(-c2ccccc2)cc1)C(C)C,-0.118% (inactive)
6,CCNC(=O)C[C@H]1CC[C@H]2[C@H](COc3ccc(NC(=O)Nc4cccc(OC)c4)cc3C(=O)N2C)O1,-2.63% [at 23.5 µM] (inactive)
7,O=C(C1CC1)N1C[C@H]2[C@@H](c3ccccc31)[C@H](CO)N2C(=O)c1ccccc1F,0.81% [at 23.5 µM] (inactive)
8,CC(C)CC#Cc1ccc2c(c1)O[C@H](CN(C)C(=O)c1cnccn1)[C@H](C)CN([C@H](C)CO)S2(=O)=O,-0.258% (inactive)
9,CCC(=O)N1C[C@H]2[C@@H](c3ccccc31)[C@H](CO)N2C(=O)Nc1ccccc1F,-2.63% [at 23.5 µM] (inactive)
10,CCCNC(=O)C[C@@H]1CC[C@H]2[C@@H](COc3ccc(NC(=O)c4ccc(C(F)(F)F)cc4)cc3C(=O)N2C)O1,-11.3% (inactive)
11,C[C@@H]1CN([C@@H](C)CO)S(=O)(=O)c2ccc(C#CC3(O)CCCC3)cc2O[C@@H]1CN(C)C(=O)c1cccnc1,-6.13% (inactive)
12,CC(=O)N(C)C[C@@H]1[C@@H](c2ccccc2)[C@H](CO)N1C(=O)C1CCC1,-7.02% (inactive)
13,O=C(C1CC1)N(CCN(C(=O)C1CC1)c1ccccc1)c1ccccc1,-9.34% (inactive)
14,CCCN(C[C@@H]1N[C@@H](CO)[C@H]1c1ccc(-c2cccnc2)cc1)C(C)=O,-1.05% (inactive)
15,O=CN1CCN(C(=O)c2ccccc2F)CC1,16.3% (inactive)
16,N#CCc1c(C#N)c(N)nc(N2CCN(S(=O)(=O)c3ccccc3)CC2)c1C#N,-7.64% (inactive)
17,CN(C)CCCNC(=O)C[C@@H]1CC[C@@H]2[C@@H](COc3ccc(NC(=O)NC4CCCC4)cc3C(=O)N2C)O1,11.1% [at 23.5 µM] (inactive)
18,CCCNC(=O)Nc1ccc2c(c1)OC[C@H](C)N(CCC)C[C@H](C)[C@H](OC)CN(C)C2=O,-12.6% (inactive)

row,Compound,"activity change, negative = cytotoxicity"
1,O=C(C1CCOCC1)N1[C@H](CO)[C@H]2c3ccccc3NC[C@H]21,-7.8% [at 23.5 µM] (inactive)
2,COc1ccc(C(C#N)Nc2ccc(C)cc2)cc1 (stereo unspecified),-11% (inactive)
3,Cc1cccc(NC(=O)C[C@H]2CC[C@H]3[C@@H](COc4ccc(NC(=O)NC(C)C)cc4C(=O)N3C)O2)c1,9.81% (inactive)
4,CCN(C[C@@H]1N[C@@H](CO)[C@@H]1c1ccc(C2=CCCC2)cc1)C(=O)c1cccnc1,8.54% [at 23.5 µM] (inactive)
5,CCNC(=O)Nc1ccc2c(c1)C(=O)N(C)[C@H]1CC[C@@H](CC(=O)NCCOC)O[C@@H]1CO2,-0.32% (inactive)
6,CCNC(=O)C[C@@H]1CC[C@@H]2[C@H](COc3ccc(NC(=O)Nc4cccc(Cl)c4)cc3C(=O)N2C)O1,-1.23% (inactive)
7,C/C=C/c1ccc([C@H]2[C@@H](CO)N[C@@H]2CN(C(=O)c2ccccc2F)C(C)C)cc1,-11.2% (inactive)
8,C=CCNC(=S)NNC(=O)Cn1c(-c2ccccc2)cc(=O)n2ncnc12,14.3% (inactive)
9,CN(C(=O)C12CC3CC(CC(C3)C1)C2)C1CCS(=O)(=O)C1 (stereo unspecified),-3.56% (inactive)
10,CC(=O)N(C)C[C@@H]1[C@@H](c2ccc(-c3cccc(C#N)c3)cc2)[C@H](CO)N1C(C)=O,-9.1% (inactive)
11,C/C(=N\Nc1cc(N2CCCCC2)nc(C)n1)c1ccc(Br)cc1,-41.1% (inactive)
12,Cc1nn(C)cc1NC(=O)C[C@H]1CC[C@@H]2[C@H](COc3ccc(NC(=O)Nc4cccc(Cl)c4)cc3C(=O)N2C)O1,3.12% (inactive)
13,C[C@H](CO)N1C[C@H](C)[C@H](CN(C)CC2CCCCC2)OCCCC[C@H](C)Oc2ccc(NC(=O)Nc3cccc4ccccc34)cc2C1=O,-26% [at 12 µM] (inactive)
14,Cc1cnc(NC(=O)c2cc3c(C)nn(-c4ccccc4)c3s2)s1,-35.6% (inactive)
15,O=C(c1ccccc1)N1C[C@H]2[C@@H](c3ccccc31)[C@@H](CO)N2C(=O)CN1CCOCC1,1.14% (inactive)
16,CNC(=O)C[C@@H]1CC[C@@H]2[C@H](COc3ccc(NC(=O)Nc4ccc(Cl)cc4)cc3C(=O)N2C)O1,2.54% (inactive)
17,CCNC(=O)C[C@@H]1CC[C@H]2[C@H](COc3ccc(NC(=O)c4ccccc4)cc3C(=O)N2C)O1,5.53% (inactive)
18,C[C@H]1CN([C@@H](C)CO)S(=O)(=O)c2ccc(-c3ccc(C(=O)N(C)C)cc3)cc2O[C@H]1CN(C)C(=O)C1CCC1,5.13% (inactive)
